High-throughput results: PubChem, several laboratories
Hits are enriched below; roughly 3.7% of the tested compounds scored in any of these assays.
NALP3 yeast inh = NALP3 inhibition in yeast. Yeast reconstituted NLRP3/ASC/caspase-1, beta-gal luminescence, 24 h. AID 2825. inhibition, % at 10 µM. 0.39% of 330,000 active;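 active = inhibition of 50% or more; inactive = inhibition below 50%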;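 also: plate controls were induced DMSO wells for no effect and uninduced yeast grown without galactose for full effect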
TIM10 inh = inhibits growth of TIM10 yeast strain | inhibition, % at 10 µM | S. cerevisiae TIM10 strain growth, BacTiter-Glo luminescence, 24 h | 1.4% of 330,000 active;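 active = inhibition of 40% or more at the single tested concentration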;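 also: wild-type TIM10 isogenic control strain grown at permissive 25 °C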
PfHsp90 set2 = inhibits growth of yeast expressing Plasmodium falciparum Hsp90. AID 504621. S. cerevisiae expressing PfHsp90, BacTiter-Glo ATP, 48 h; yeast lacking PDR1 and PDR3 efflux regulators. 0.32% of 310,000 active. inhibition, % at 9.4 µM;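 active = every replicate shows inhibition above about 80%, whatever the replicate mean, limit read from the data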;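 also: 0% = DMSO neutral controls and 100% = 20 µM radicicol positive controls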
tim23-1 inh = tim23-1 yeast growth inhibition. S. cerevisiae tim23-1 growth, BacTiter-Glo luminescence, 24 h. inhibition, % at 20 µM. 1.3% of 330,000 active. AID 463212;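 active = growth inhibition of the mutant yeast at or above 50%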;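 also: temperature-sensitive mutant grown at 25 °C; plate controls were DMSO-treated mutant yeast for no effect and medium wells lacking yeast for full effect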
tim10-1 inh = inhibits growth of tim10-1 mutant yeast | S. cerevisiae tim10-1 ts strain growth, BacTiter-Glo, 24 h | inhibition, % at 20 µM | 2.2% of 330,000 active | AID 463190;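 active = inhibition of at least 40%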;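 also: mutant grown at 25 °C; 0% = DMSO wells with yeast and 100% = wells holding no yeast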
tim23-1 confirm = confirmation of tim23-1 mutant yeast growth inhibitors; shares compounds with tim23-1 inh; S. cerevisiae tim23-1 growth, BacTiter-Glo luminescence, 24 h; 83% of 4,400 active; inhibition, % at 20 µM;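 active = inhibition above about 39% in either of two replicate wells at 20 µM, limit read from the data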;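 also: temperature-sensitive tim23-1 mutant grown at 25 °C; 0% = DMSO wells with yeast and 100% = medium wells without yeast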
Numbers without * were called inactive; x = no result given.

SMILES | NALP3 yeast inh | TIM10 inh | PfHsp90 set2 | tim23-1 inh | tim10-1 inh | tim23-1 confirm
O=C1/C(=C/c2cccs2)N=C(c2cccs2)N1Nc1ccccc1 | 9 | 30 | -8 | 57* | 23 | 51*
C=CCOc1ccc(/C=C2\SC(=S)N(N3CCOCC3)C2=O)cc1 | 27 | 22 | 3 | 20 | 17 | x
CCc1ccc(NC(=O)CSc2nc3nc(C)cc(C)n3n2)cc1 | -7 | -8 | -8 | 13 | 6 | x
O=C(Nc1ncc2c(n1)-c1ccccc1CC2)c1cccs1 | -1 | 27 | 1 | 38 | 26 | x
CCOC(=O)C1=CN(Cc2cccc(F)c2)S(=O)(=O)NC1c1ccc(Br)cc1F (stereo not drawn) | x | 19 | -44 | 56* | 29 | 46*
CC(C)(C)c1ccc(-c2nc(C=O)c3ccccn23)cc1 | 13 | 38 | x | 52* | 33 | 50*
COc1cc(S(=O)(=O)Nc2ccccc2C(=O)N2CCCC2)ccc1NC(C)=O | 0 | 0 | 27 | -8 | -3 | x
Cc1n[nH]c(=S)n1/N=C/c1ccccc1OCc1ccc(Cl)cc1 | 25 | 32 | -23 | 4 | 28 | x
COc1ccc(C=NNc2nc3ccccc3s2)cc1 | x | x | -2 | x | x | x
COc1ccccc1C(=O)NCCC(=O)Nc1ncccc1C | 12 | 7 | 1 | 6 | 8 | x
Cc1cccc(NC(=O)/C(C#N)=C/c2ccc(Cl)cc2)n1 | 5 | 32 | -2 | 60* | 30 | 68*
COc1cccc2sc3cc(NCc4ccc5c(c4)OCO5)ccc3c(=O)c12 | 28 | 17 | 0 | 68* | -33 | 56*
CCOC(=O)c1cccnc1SCc1cc(=O)n2ccccc2n1 | 15 | -5 | 4 | 71* | 17 | 65*
CN1c2ccsc2/C(=N/Nc2ccc(F)cc2)CS1(=O)=O | 23 | 30 | -57 | 53* | 36 | -29
COc1ccc(CNC(=S)Nc2ccccc2)cc1Cl | 6 | 29 | 2 | 65* | 14 | 35
CC1CCN(c2nnc(N3CCC(C)CC3)c3ccccc23)CC1 | 11 | 15 | -4 | 70* | 13 | 57*
CCOc1cc(/C=C2\COc3ccccc3C2=O)ccc1OCC(=O)N(C)C | -5 | 34 | -87 | 54* | 30 | 53*
CCc1ccc2nc(SCC(=O)Nc3nnc(C)s3)c(C)cc2c1 | 8 | -13 | 7 | 58* | 8 | 13
O=C1C=C(c2cccc(Cl)c2O)C[C@@H](c2ccc3c(c2)OCO3)C1 | 17 | 29 | -139 | 67* | 34 | 54*
Clc1ccc2c(N/N=C/c3ccccc3Br)ccnc2c1 | 30 | 29 | 7 | 17 | -1 | x
CCOC(=O)C1=NN(C(=O)COc2ccccc2)C(O)(c2ccc(Cl)cc2)C1 (stereo not drawn) | 16 | 31 | -41 | 42 | 27 | x
O=C(COC(=O)COc1ccc(Br)cc1)NCc1ccccc1 | 5 | -8 | -10 | 9 | 9 | x
CC1(C(=O)NC(=S)NNC(=O)c2ccncc2)CCCCC1 | 23 | 14 | 22 | 12 | 22 | x
CC1Sc2ccc(S(=O)(=O)N3CCC(C(=O)NCC(C)c4ccccc4)CC3)cc2NC1=O (stereo not drawn) | 16 | 10 | -24 | 16 | 6 | x
CCOc1cc(/C=C2\C(=O)ON=C2C)ccc1OCc1ccccc1 | -6 | 12 | 11 | 51* | 32 | 41*
SMILES | NALP3 yeast inh | TIM10 inh | PfHsp90 set2 | tim23-1 inh | tim10-1 inh | tim23-1 confirm
Cc1cc(C)nc(N/N=C/c2ccc(Cl)cc2)n1 | 8 | 11 | -22 | -19 | -5 | x
O=C(O/N=C(\c1ccccc1)c1ccncc1)c1ccccc1Cl | 25 | 26 | 10 | 52* | 11 | 53*
Nc1nc(Nc2ccccc2)sc1C(=O)c1ccccc1 | 29 | 28 | -34 | 54* | 31 | 43*
O=c1c2c([nH]c3ccccc13)CCCC2 | 20 | 11 | 1 | 10 | 3 | x
Cc1n[nH]c(C)c1N=Nc1ccc(Br)cc1 | 2 | 28 | 27 | 62* | -36 | 25
N#Cc1ccc(C(=O)NC(=S)NC2CCCCC2)cc1 | -40 | 32 | 1 | 65* | 10 | 41*
NCCCCc1ccc2ccc3cccc4ccc1c2c34 | 31 | 7 | 12 | 50* | 32 | 9
O=C(Oc1ccc(O)cc1)C12CC3CC(CC(C3)C1)C2 | 14 | 25 | -24 | 63* | -19 | 66*
CC(=O)NC(c1ccc(Cl)cc1Cl)c1ccc2cccnc2c1O (stereo not drawn) | 26 | -37 | 106* | 58* | -1 | 57*
O=C(O)C1C2OC(C(Br)C2Br)C1C(=O)O (stereo not drawn) | x | x | 19 | x | x | x
Cc1c(NS(=O)(=O)c2cccs2)cccc1-c1nc2cccnc2s1 | 6 | 28 | 4 | 59* | 33 | 56*
Cc1ccc(N2C(=O)N(CC(=O)Nc3ccc(C)cc3Cl)C(=O)C2C)cc1 (stereo not drawn) | 29 | 0 | -11 | 19 | 1 | x
CCOc1cc(-c2nc3ccccc3s2)ccc1O | 28 | 27 | -32 | 59* | 35 | 37
O=C(NCC(c1ccco1)N1CCN(c2ccccc2F)CC1)OCc1ccccc1 (stereo not drawn) | -2 | -1 | 0 | 18 | 16 | x
O=c1oc(-c2ccccc2F)nc2c1cnn2-c1ccccc1 | 6 | 39 | -12 | 56* | 33 | 54*
Fc1cccc(NC(=S)NCc2ccc(Cl)cc2)c1 | -6 | 28 | -3 | 46 | 38 | x
Cc1ccccc1-c1ocnc1C(=O)Nc1ccccc1NC(=O)c1ccccn1 | 17 | 35 | -24 | 50* | 34 | 49*
CC(=O)n1cc(N(C(=O)CCl)c2ccc([N+](=O)[O-])cc2)c2ccccc21 | 0 | 36 | 3 | 64* | 32 | 49*
COc1ccc(/C=N/NC(=O)c2cccs2)c2ccccc12 | -1 | 27 | 3 | 56* | -5 | 51*
CC1(C)OC(=O)C(=Cc2ccc[nH]2)C(=O)O1 | -2 | 5 | 12 | 76* | 12 | 53*
CCOc1ccc(NC(=S)Nc2ccc(OCc3ccccc3)cc2)cc1 | 25 | 5 | 12 | 3 | 10 | x
S=C(NCCc1ccccc1)NC1CCC(NC(=S)NCCc2ccccc2)CC1 (stereo not drawn) | 2 | -6 | -11 | -8 | 6 | x
